# Measured values published in PubChem BioAssay (NCATS).
# Values joined by “and” are separate entries in the source; they are usually repeats but may differ in a detail not shown here. Identical values can stand only once. Results filed as inconclusive are left out. The source holds several records for some structures; these can differ, active in one and inactive in another. Values without a mark were called inactive. Active and inactive are the calls of the source. Calls come from the whole dose curve; as a rule, active = well fitted activation curve with a large enough effect; inconclusive = small, poorly fitted or top-dose-only effect; inactive = flat fitted curve, though single readings scatter.
# Assay: qHTS assay for environmental chemicals that activate the Aryl hydrocarbon Receptor (AhR) signaling pathway (AID 651777); note: nearly all actives have a fitted effect of over 15% in size; for activation: % of control where 0% means no effect
# Details: 1A2-DRE human hepatoma cells, luciferase, 24 h; activation: stronger effect = higher value
# Description: National Center for Advancing Translational Sciences [NCATS]
# NIH Chemical Genomics Center [NCGC]
# U.S. Environmental Protection Agency [EPA]
# National Institutes of Environmental Health Sciences [NIEHS]
# National Toxicology Program [NTP]
# The Aryl hydrocarbon Receptor (AhR) plays a critical role in the development of cancer or neoplasm and its formation is most likely due to genetic mutations and the influence of environment. Exposure to environmental pollutants such as polycyclic aromatic hydrocarbons (PAH), their halogenated derivatives and heterocyclic amines causes the induction of phase I and II enzymes. The transcriptional activation of CYP1A2 is directly regulated by AhR.
# A cell based assay (1A2-DRE cells, developed by Puracyp, Inc., CA) was used to assess the activation of AhR. Human hepatoma cells were stably transfected with the dioxin response element (DRE) and CYP1A2 promoter fused to a luciferase gene. Increased luciferase activity can be used to identify the compounds that cause the induction of CYP1A2 and AhR activation.
# 1,200 cells in 5 uL/well were dispensed into white wall/solid bottom 1536-well plates using a Multidrop Combi (Thermo Scientific) dispenser. Following transfer of 23 nL compound or DMSO vehicle by a pin tool, the plates were incubated 24 hr at 37 C and 5% CO2. 5 ul One-Glo (Promega) was then added to each well and following 30 min incubation at room temperature, luciferase activity was quantified on a ViewLux CCD-based plate reader.
# Potency is the fitted concentration of half-maximal effect.
SMILES,activation,Potency
ClC1=C(Cl)C2(Cl)C3C4C=CC(C4)C3C1(Cl)C2(Cl)Cl (stereo not given),0.192%,–
CCCCOC(=O)c1ccccc1C(=O)OCCCC,-0.984% and 1.91%,–
CC(Cl)Cl,-0.961%,–
CNC(=O)Oc1ccccc1OC(C)C,-1.13%,–
CCc1cccc(C)c1N(C(=O)CCl)C(C)COC (stereo not given),-0.315%,–
c1nc[nH]n1,-0.221%,–
CCSC(=O)Cl,0.624%,–
ClC(Cl)=C(c1ccc(Cl)cc1)c1ccc(Cl)cc1,0.0823% and 0.597% and 0.112%,–
C=CC(C)=O,1.86%,–
CNC(=O)O/N=C/C(C)(C)SC,-0.995% and 0.0962%,39.8 µM (active)
c1ccc(-c2ccccc2)cc1,-0.623% and 2.83%,–
O=C(O)COc1cc(Cl)c(Cl)cc1Cl,0.686%,–
Brc1ccc(Oc2cc(Br)c(Br)cc2Br)c(Br)c1,5.38% and 0.601% and 5.34%,–
ClC(Cl)(Cl)c1ccccc1,-0.334% and -0.126%,–
C=CC(=C)C,-0.578%,–
O=C=NC1CCCCC1,2.61% and 5.17%,–
ClC(Cl)=C(Cl)Cl,-0.882% and 0.706%,–
CCS(=O)CCSP(=O)(OC)OC (stereo not given),-0.491%,–
CC(C)(C)C(=O)C(Oc1ccc(Cl)cc1)n1cncn1 (stereo not given),6%,–
Cc1ccccc1N,4.33% and 3.03%,–

SMILES,activation,Potency
CNC(=O)CSP(=S)(OC)OC,0.301% and 4.06%,–
O=C(Cl)C(Cl)(Cl)Cl,0.0046%,–
COP(N)(=O)SC (stereo not given),-0.0851% and 1.26%,–
c1ccc(OP(Oc2ccccc2)Oc2ccccc2)cc1,0.234% and -1.88%,–
CC(C)(c1ccccc1)c1ccc(O)cc1,0.0169% and 0.603%,–
C#CCOS(=O)OC1CCCCC1Oc1ccc(C(C)(C)C)cc1 (stereo not given),0.168%,–
Cc1ccc(O)c(C)c1,-0.285% and -2.95% and -1.2%,–
O=NN(CCO)CCO,-0.118%,–
CC(O)CCl (stereo not given),0.217% and 1.37%,–
c1ccc2c(c1)CCCC2,2.13%,–
[O-][Br+2]([O-])O,0.946% and -0.602%,–
CC(C)(C)OO,-0.688% and -2.1%,–
CCC[CH2][Sn]([Cl])([Cl])[Cl],0.348% and 0.965%,–
C[N+](C)(C)Cc1ccccc1,-0.332% and -0.436%,–
Nc1ccccc1Cl,0.951%,–
NC(=S)Nc1ccccc1,0.646% and -0.436% and 0.133%,–
C[C@H]1CCCC(=O)CCC/C=C/c2cc(O)cc(O)c2C(=O)O1,-5.88% and -4.48% and -7.69%,–
COc1ccc(N)cc1,1.03% and 6.89%,–
O=[N+]([O-])c1cccc2ccccc12,0.626% and 5.73%,–
